An excerpt weighted towards active compounds, which were near 2.9% of everything screened.
DRD3 agonist = activates the human D3 dopamine receptor; D3R DiscoveRx beta-arrestin cells, luminescence, 90 min; max activation, %; 410,000 compounds, 0.58% hits; in the data active = max activation above about 30%; also: 0% is about no effect
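Agonist-mode cell screen: cells plated at 1500/well and incubated overnight at 37 °C, then exposed to library compounds for 90 min at 37 °C. Detection reagent was added for 30–60 min at room temperature, and luminescence was read.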
D3 antag = D3 dopamine receptor (human) antagonism | D3R cells, DiscoveRx beta-arrestin luminescence, antagonist mode; hits give low values | max response, negative = inhibition, % | 360,000 compounds, 2.5% hits | AID 652054; in the data active = max response below about -50%; inconclusive = no clear call, values can overlap the other calls; also: % is scaled to controls: 0 for no effect and ±100 for the full control effect
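Cells expressing the human receptor were seeded at 1500 cells/well, incubated overnight at 37 degrees C in 5% CO2, then exposed to library compounds with dopamine controls for 90 minutes at 37 degrees C before luminescent detection.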
TRPML1 blocker = human mucolipin-1 channel inhibition; TRPML1-inducible cells, Ca2+ dye fluorescence, FDSS; hits give low values; inhibition of EC80 agonist-evoked calcium signal; Q9GZU1; AID 624415; 390,000 compounds, 0.02% hits; activity change, negative = inhibition, % (no concentration beside the values); in the data active = activity change below about -50%; inconclusive = between about -30% and that limit;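 also: stimulus is agonist 54-4 at its EC80 concentration; % is scaled to controls: 0 for no effect and ±100 for the full control effect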
Target sequence (Q9GZU1 whole entry, looked up): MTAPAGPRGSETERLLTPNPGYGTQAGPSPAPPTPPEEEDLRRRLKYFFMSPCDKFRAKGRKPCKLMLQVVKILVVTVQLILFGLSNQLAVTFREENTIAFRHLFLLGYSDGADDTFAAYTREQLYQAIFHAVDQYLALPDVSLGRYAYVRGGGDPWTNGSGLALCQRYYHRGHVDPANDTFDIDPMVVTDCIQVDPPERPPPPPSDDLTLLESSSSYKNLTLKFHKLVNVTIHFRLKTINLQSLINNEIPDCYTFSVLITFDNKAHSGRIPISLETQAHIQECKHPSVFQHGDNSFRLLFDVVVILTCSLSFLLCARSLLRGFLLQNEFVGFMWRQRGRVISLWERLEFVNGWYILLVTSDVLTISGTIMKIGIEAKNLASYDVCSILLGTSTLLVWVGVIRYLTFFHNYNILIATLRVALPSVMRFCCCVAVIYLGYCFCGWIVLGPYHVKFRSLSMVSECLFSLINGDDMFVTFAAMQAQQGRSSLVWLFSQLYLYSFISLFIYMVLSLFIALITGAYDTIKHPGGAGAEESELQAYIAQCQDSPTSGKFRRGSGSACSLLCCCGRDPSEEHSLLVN
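Calcium fluorescence in TRPML1-DL cells induced overnight with Tet: a 110 s read after compound pin addition, then a 110 s antagonist read after challenge with 54-4 at 4 uM final (EC80).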
TRPML1 agonist = agonists of human TRPML1 channel | Q9GZU1 | TRPML1-expressing cells, Ca2+ dye fluorescence, FDSS | activation, % (concentration not given with the values) | 410,000 compounds, 0.12% hits | AID 624414; in the data active = activation above about 50%; inconclusive = mostly about 30% to 49%; also: 0% is about no effect
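Tet-induced TRPML1-DL cells, 1,500 per well, cultured overnight, were loaded with a no-wash Ca2+ dye for 45–90 min. Calcium fluorescence was recorded on the FDSS for 110 s after compound addition, before the EC80 agonist (4 uM 54-4) was added.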
* marks the source's active call; other numbers are inactive results; ? = inconclusive; nt = no result shown; ! = repeats disagree.

SMILES | DRD3 agonist | D3 antag | TRPML1 blocker | TRPML1 agonist
CCCCCCCCCCCCCCCCCCN(CCCCCCCCCCCCCCCCCC)c1ccc(C=O)cc1 | nt | nt | nt | 0
Cc1cccc(OCC(=O)NNC(=O)CCN2CCN(c3ccccc3)CC2)c1C | -9 | -83* | -5 | 0
CSc1cccc(NC(=O)c2ccc(CN3CCc4ccccc4C3)cc2)c1 | -7 | -96* | -11 | -1
CN1CCS/C1=C\C=C1/SC(=S)N(CC(=O)O)C1=O | -16 | -68* | -4 | 29
Oc1ccccc1N1CCN(Cc2ncc(-c3ccccc3)o2)CC1 | -6 | -58* | -1 | -1
CC(=O)OCC(=O)[C@@]1(O)CC[C@H]2[C@@H]3CCC4=CC(=O)CC[C@]4(C)C3=CC[C@@]21C | -3 | nt | nt | nt
COc1ccc(/C=C2\C=Cc3ccccc32)cc1OC | nt | nt | nt | 1
CC(C)OC(=O)c1cc(C(=O)OC(C)C)cc([N+](=O)[O-])c1 | 11 | nt | nt | nt
Cc1ccccc1-n1c(CSC(=N)N)nc2ccccc2c1=O | -4 | -72* | -13 | 0
Cc1ccc2c(c1)CCCN2C(=O)c1cnn2c1NC(=C1CC1)C=C2C(F)F | nt | nt | nt | 0
NC(=O)NNC1=Nc2cccc3cccc1c23 | -9 | 3 | -5 | -1
C=C(c1ccc2ccccc2n1)c1cccs1 | nt | nt | nt | 0
COc1ccc(CSc2nc(C)cc(=O)[nH]2)cc1Br | -11 | -84* | 7 | 2
O=C(Nc1nc2ccc(F)cc2s1)c1ccc([N+](=O)[O-])o1 | -9 | -57* | -3 | -1
Cc1ccc(Cl)c(OCCN2CCc3ccccc3C2)c1 | 7 | -60* | 2 | -1
CCc1ccccc1NC(=O)C1CCN(c2nn3c(=O)cc(C)nc3s2)CC1 | 3 | nt | 7 | 0
C=C1C(O)[C@@H]2O[C@]3(CC[C@H](/C=C/C(C)[C@@H]4CC(C)=CC5(O[C@H](C[C@@](C)(O)CO)CCC5O)O4)O3)CC[C@H]2O[C@@H]1C(O)CC(C)[C@H]1OC2(CCCCO2)CCC1C (stereo not given in full) | -29 | -78* | 3 | -1
O=C(Cc1ccc(OCc2ccccc2)cc1)NO | nt | nt | nt | -1
CC(CN(C)Cc1ccccc1)OC(=O)c1cccs1 (stereo not given) | -5 | -76* | -8 | 1
S=C(Nc1ccc(Cl)cc1)NC1CCN(Cc2ccccc2)CC1 | -21 | -60* | -3 | 6
Cc1sc(NC(=O)/C=C/c2ccco2)c(C(=O)OC(C)C)c1C | 32* | 5 | 12 | 0
CC1(C)Cc2cccc(OCC(O)CN3CCN(c4ccccn4)CC3)c2O1 (stereo not given) | 10 | 0 | 10 | 1
COc1ccccc1NC(=O)c1nc(SCc2ccccc2F)ncc1Cl | nt | nt | nt | 0
CCc1ccc2oc(-c3ccc(C)c(NC(=O)c4ccc(C#N)cc4F)c3)nc2c1 | 3 | nt | 2 | 2
Cc1ccc(/C=N/Nc2ncc(Cl)cc2Cl)s1 | 31* | 28 | 1 | 0
SMILES | DRD3 agonist | D3 antag | TRPML1 blocker | TRPML1 agonist
COc1ccc(NC(=O)CSc2n[nH]c(N)n2)c([N+](=O)[O-])c1 | -4 | -92* | -2 | 2
O=C(N1CCOCC1)N1c2ccccc2Sc2ccccc21 | -6 | -77* | 7 | 1
CCN(CC)C(=O)N1c2ccccc2C=Cc2ccccc21 | 3 | -21 | 8 | 3
CCCC(c1nnnn1CCc1ccccc1)N1CCN(C(=O)c2ccco2)CC1 (stereo not given) | -18 | -51* | -12 | 0
Cc1ccc(Nc2n[nH]c(=S)s2)cc1 | -7 | -51* | 16 | 0
CC(=O)NC(c1ccccc1)c1c(O)ccc2ccccc12 (stereo not given) | 34* | -7 | 8 | 0
O=C(Nc1ccc(F)cc1)Nc1nnc([C@@H]2C[C@H](O)[C@@H](CO)O2)s1 | 62* | -4 | nt | 0
Cc1ccc(C)c(S(=O)(=O)Nc2ccc(O)c3ccccc23)c1 | -11 | ? | nt | nt
CSc1ccc(CN2CCC2(C)C(=O)NC2CCN(Cc3ccccc3)CC2)cc1 (stereo not given) | -19 | -111* | nt | 0
OCCn1c(-c2ccc(F)cc2)csc1=Nc1ccccc1 | -2 | -11 | 9 | 0
O=S(=O)(N/N=C1/CC(c2ccccc2)Oc2ccccc21)c1ccc(Br)cc1 (stereo not given) | 0 | 22 | -6 | 0
COc1cc(C2C=C(C(=O)O)Nc3ncnn32)ccc1O (stereo not given) | -14 | nt | -4 | 0
C/C(CCC(C)C)=N\Nc1ccc(S(N)(=O)=O)cc1[N+](=O)[O-] | -8 | -58* | -6 | 2
CCc1nc2c(OCc3cc(Cl)cc(Cl)c3)cccn2c1N(C)C(=O)CC(C)C | -16 | -66* | 14 | 1
Cc1sc2ccccc2[n+]1CCC(C)S(=O)(=O)[O-] (stereo not given) | -17 | -67* | -15 | 0
CCCCCSc1nnc2c(n1)OC(C)N(C(C)=O)c1ccccc1-2 (stereo not given) | -12 | -68* | 2 | 1
CCCCCCCCCCCCCCCC[n+]1ccc(CC(O)c2c(C)[nH]c3ccccc23)c2ccccc21 (stereo not given) | nt | nt | nt | 1
Cc1nc(N2CCCC2)c2c(C(=O)N3CCN(c4cccc(C)c4C)CC3)c(C)oc2n1 | 0 | nt | 20 | 1
O=C(CS(=O)c1ccc(C(F)(F)F)cc1[N+](=O)[O-])Oc1ccc(Cl)cc1 (stereo not given) | -4 | -97* | 10 | -1
CN(C1CCCCC1)S(=O)(=O)c1ccc(F)c(C(=O)Nc2ccc(C(F)(F)F)cc2)c1 | 1 | nt | 19 | 1
Cc1ccc(-n2nnc3c(=O)n(Cc4cc(C)ccc4C)cnc32)cc1 | -7 | -68* | 11 | 2
CCN1CCCC1CNC(=O)C(=O)NCCc1ccc(OC)c(OC)c1 (stereo not given) | 11 | 9 | -3 | 0
Cc1ccc(NC(=O)c2ccc(F)c(S(=O)(=O)NCCc3ccccc3)c2)cc1F | 5 | nt | -5 | 3
O=C(Cn1c(=O)oc2ccccc21)NCc1ccccc1Cl | 1 | nt | -21 | 1
CN(Cc1cn(-c2ccccc2)nc1-c1cc2ccccc2o1)C(=O)CCC(=O)O | 46* | 2 | -3 | 0
SMILES | DRD3 agonist | D3 antag | TRPML1 blocker | TRPML1 agonist
CCc1ccccc1NS(=O)(=O)c1ccc(OC)c2ncccc12 | 31*! | 80 | 8 | 1
COc1ccc(CN2CCCC(N3CCN(c4ccc(OC)cc4)CC3)C2)cc1 (stereo not given) | -6 | -58* | -16 | 0
CC(C)c1ccccc1OCCCCCNCCO | -21 | -52* | 0 | 0
COc1cc2c(NC3CCN(C)CC3)nc(N3CCCN(C)CC3)nc2cc1OCCN(C)C | nt | nt | nt | 0
O=[N+]([O-])c1ccc(-c2cc3ccccc3[nH]2)cc1 | nt | nt | nt | 3
CCC(O)(CCN1CCCCC1)c1ccccc1 (stereo not given) | 4 | 15 | -3 | 0
CC(C)C[C@@H](CN)NC(=O)c1nc[nH]c1C(=O)N[C@@H](Cc1ccccc1)C(=O)CNC[C@H](C)NC(=O)c1nc[nH]c1C(=O)N[C@@H](C)C(=O)O | 43* | 21 | 6 | -1
COc1ccc(-n2cnc3cc(NCc4ccccn4)ccc32)cc1 | -19 | 6 | 21 | 2
CN(C)c1ccc(C=O)c(F)c1 | nt | nt | nt | -1
CC1CCN(S(=O)(=O)c2ccc([N+](=O)[O-])cc2)CC1 | 0 | -3 | 33 | 0
